Screening data as filed in PubChem.
m-calpain inh: inhibitors of pig calpain II | purified calpain II, fluorogenic peptide substrate, 30 min | inhibition, % at 16 µM | 0.37% of 220,000 active | AID 1236;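 active = inhibition above about 50%, limit read from the data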
S1P4 ag: agonists of human S1P4 receptor; activation, % at 4.98 µM; 0.35% of 220,000 active; AID 1509; O95977; S1P4-expressing cell line, agonist reporter assay; in the data active = activation above about 11%;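 also: 0% = DMSO vehicle and 100% = reference agonist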
S1P3 antagonist: blocks the human S1P3 receptor. Q99500. CHO S1P3 NFAT-BLA reporter, FRET fluorescence, antagonist mode. inhibition, % at 4.98 µM. 0.27% of 170,000 active. AID 485;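 active = inhibition above the plate cutoff, the mean inhibition of test wells on that plate plus 3 SD, cut at about 28% in these data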;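 also: cells challenged with S1P at its EC80 of 0.8 µM; blue over green emission ratio from cleaved BLA substrate after 4 h stimulation; 0% = S1P-stimulated wells and 100% = unstimulated DMSO-only wells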
S1P4 antag: human S1P4 receptor antagonism; S1P4-expressing cells, antagonist mode, reporter read-out; inhibition, % at 4.98 µM; 0.26% of 220,000 active; AID 1510; in the data active = inhibition above about 29%;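 also: 0% = wells stimulated with agonist and 100% = vehicle wells without agonist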
PERK inh: human PERK inhibition, primary cell-based screen | inhibition, % at 5.6 µM | 0.17% of 220,000 active | Q9NZJ5 | CHO PERK-DD fusion, SEAP luminescence translation reporter;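 active = inhibition above the mean inhibition of all tested compounds plus 3 SD, set separately per screening campaign, cut at about 2.9% in these data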;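 also: PERK kinase domain activated by AP20187 dimerizer at 100 nM; 0% = DMSO with dimerizer and 100% = rapamycin at 8.4 µM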
S1P4 agonist cf: human S1P4 agonism, confirmation. shares compounds with S1P4 ag. S1P4 agonist cell-based reporter assay. activation, % at 4.98 µM. 7% of 740 active; in the data active = activation above about 12%;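 also: 0% = vehicle and 100% = full reference agonist response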
S1P1 ag: human S1P1 agonism as S1P4 agonist counter-screen | S1P1 agonist cell-based assay, activation | 4% of 740 active | activation, % at 4.98 µM | shares compounds with S1P4 ag; in the data active = activation above about 21%;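 also: 0% = vehicle wells and 100% = reference agonist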
Target sequence (P21453 whole entry, looked up): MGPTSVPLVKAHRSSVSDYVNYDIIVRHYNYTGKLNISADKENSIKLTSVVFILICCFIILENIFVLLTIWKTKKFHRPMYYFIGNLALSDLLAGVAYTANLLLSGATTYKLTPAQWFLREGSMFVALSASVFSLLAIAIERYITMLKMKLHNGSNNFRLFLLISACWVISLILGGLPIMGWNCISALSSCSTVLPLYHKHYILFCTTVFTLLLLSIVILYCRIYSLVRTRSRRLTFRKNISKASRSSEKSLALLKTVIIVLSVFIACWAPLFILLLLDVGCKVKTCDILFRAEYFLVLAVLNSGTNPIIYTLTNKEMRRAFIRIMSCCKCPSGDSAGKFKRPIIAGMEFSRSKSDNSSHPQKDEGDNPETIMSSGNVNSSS
Starred values were filed as active, the others as inactive; i = inactive; . = no result given. This is a sample that favours compounds with a hit; in the whole collection about 1.3% have one here.

SMILES | m-calpain inh | S1P4 ag | S1P3 antagonist | S1P4 antag | PERK inh | S1P4 agonist cf | S1P1 ag
COc1ccc(-c2cc(C(=O)Nc3c(C)n(C)n(-c4ccccc4)c3=O)no2)cc1OC | 5 | 0 | 10 | -3 | 1 | . | .
CCNS(=O)(=O)c1cc(OC)ccc1OC | -5 | 16* | . | -2 | -1 | -1 | 1
CCOc1ccccc1-n1c(=S)sc2c(=O)n(-c3ccccc3)c(=S)[nH]c21 | 24 | -3 | 13 | -3 | 1 | . | .
NC(=O)c1cc2ccc(O)cc2oc1=Nc1ccccc1 | -108 | 33* | -25 | -47 | 1 | 1 | 6
O=c1cc(N=Nc2ccc(Cl)cc2)[nH]c(=O)[nH]1 | -15 | -1 | -8 | 4 | 1 | . | .
COc1ccc(CCNC(=O)Nc2ccccc2[N+](=O)[O-])cc1 | 0 | 21* | 7 | 1 | 0 | -3 | -1
CN(Cc1cc(=O)n2ccsc2n1)C1CCCCC1 | -13 | 93* | 4 | 0 | 0 | -2 | 3
Cc1c(=O)n(OCc2cccc(F)c2)c2ccccc2[n+]1[O-] | -60 | -2 | . | -12 | 0 | . | .
O=C(N/N=C/c1ccc([N+](=O)[O-])cc1)c1cc2ccccc2o1 | 11 | 1 | -8 | -25 | 1 | . | .
CC1(C(=O)OCC(=O)Nc2cccc(S(=O)(=O)NC3=NCCCCC3)c2)CC1(Cl)Cl (stereo not drawn) | -6 | -1 | -7 | -9 | -1 | . | .
Cc1ccccc1-n1c(=O)[nH]c(=O)c2c(N)c(C(=O)c3ccc(Cl)cc3)sc21 | -96 | 83* | -4 | -2 | 1 | -2 | -7
O=C(CSc1nc(C2CCCCC2)n(-c2ccccc2)n1)NCCN1C(=O)CSC1=O | 19 | -1 | -16 | -34 | -1 | . | .
COC(=O)N/N=C(\CCC(=O)O)c1cccs1 | -1 | 27* | 4 | -15 | 2 | -2 | -6
CC(=O)N1CCC2(CC1)C/C(=N\NC(=S)Nc1ccc(C)cc1)c1cc(O)ccc1O2 | -141 | 2 | -4 | 6 | 1 | . | .
COc1ccccc1C1CN(c2ccccc2)N=C1c1cccs1 (stereo not drawn) | -90 | 1 | . | 0 | 0 | . | .
CC1CCCC(NC(=O)CSc2nnnn2C)C1C (stereo not drawn) | -50 | 2 | . | 4 | 0 | . | .
COc1ccc(-c2noc(-c3ccccc3C(=O)NCC3CCCO3)n2)cc1 (stereo not drawn) | 1 | 0 | 7 | 2 | 0 | . | .
Cc1ccc(N/N=C(\C#N)C(N)=S)c(C)c1 | -9 | 20* | 3 | -1 | 0 | -1 | -2
CC1CC(CC(C)C(=O)NC(=S)Nc2ccc(S(N)(=O)=O)cc2)C(=O)O1 (stereo not drawn) | -11 | 1 | 2 | -12 | 0 | . | .
CS(=O)(=O)N(CCc1ccccc1)CC(=O)N1CCCC1 | 6 | 21* | 3 | 2 | 2 | -2 | -4
COc1ccc(S(=O)(=O)NNC(=O)C(=O)NNc2ccccn2)cc1 | 7 | 1 | 7 | -11 | 2 | . | .
COc1cccc(C2CN(c3ccc(F)cc3F)N=C2c2cccs2)c1OC (stereo not drawn) | -94 | 25* | . | -11 | -1 | 15* | 43*
Cc1cccc(CN(C(=S)Nc2c(C)cccc2C)c2cccnc2)c1 | 15 | 18* | -3 | -25 | 0 | -2 | -9
O=C1OCC2=C1C(c1ccc(F)cc1)c1cc3c(cc1N2)OCO3 (stereo not drawn) | -238 | 4 | -2 | -10 | 0 | . | .
COCCCn1c(=N)c(C(=O)NC2CCCCC2)cc2c(=O)n3ccccc3nc21 | i | 13* | . | -25 | -1 | 3 | 2
SMILES | m-calpain inh | S1P4 ag | S1P3 antagonist | S1P4 antag | PERK inh | S1P4 agonist cf | S1P1 ag
C/C(=N/NC(=O)c1ccccn1)c1ccco1 | 7 | 0 | . | 12 | 1 | . | .
COCCNC(=S)Nc1ccc2nsnc2c1 | 0 | 12* | -21 | -9 | 1 | -2 | -6
COc1ccc(NC(=O)CSc2nc3c(c(=O)n2-c2ccc(F)cc2)SCC3)c(OC)c1 | -98 | 13* | 19 | -18 | -1 | -2 | -9
CCN(C(=O)CN1CC(C)OC(C)C1)c1c(N)n(Cc2ccccc2)c(=O)[nH]c1=O (stereo not drawn) | 3 | 0 | -17 | -31 | 1 | . | .
Cc1cc(C)nc(SCCn2c(N3CCOCC3)nc3c2c(=O)[nH]c(=O)n3C)n1 | 10 | 0 | -14 | -14 | 0 | . | .
NS(=O)(=O)c1ccc(N2N=C(c3ccc(Br)cc3)CC2c2ccc(F)cc2)cc1 (stereo not drawn) | i | 24* | . | -23 | -1 | 43* | 112*
COc1ccc(C(=O)Oc2coc(CSc3nnc(NC(=O)c4cccs4)s3)cc2=O)cc1 | -3 | 0 | -15 | -15 | 0 | . | .
